Assay results reported in PubChem BioAssay.
For some of these results: Results with a measured potency or affinity are listed apart. Inconclusive results are not listed. The list shows a part of the results. The source made the active and inactive calls. Unless noted, the rule behind the calls is not given here.

What was measured:
[1] = IOSE-T80 viability loss, PAX8-independent line – cell-based, cherry-pick, selectivity assay for PAX8 inhibitor project, dose response (AID 687032;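 active = fitted half-maximal concentration for viability loss no higher than twice the top valid dose, in every repeat run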;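 note: cells exposed to compound for 96 h before reading; 0% = neutral control wells and -100% = 2 µM mitoxantrone kill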); conditions: CellTiterGlo ATP luminescence, 96 h; series mostly up to 35 µM
[2] = CMV-driven luciferase expression suppression in HEK293 – cell-based, luminescence, dry powder, counter-screen for Pax8 inhibitor project, dose response (AID 743020;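 active = signal-lowering compounds whose fitted half-maximal concentration is at or below twice the top tested dose in every run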;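 note: HEK293 cells stably expressing the CMV luciferase reporter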); conditions: HEK293 CMV-luciferase reporter, SteadyGlo luminescence, 24 h; series mostly up to 35 µM
[3] = general cell-killing toxicity readout – plate reader, dry powder samples, cytotoxicity control for PAX8 inhibitor project, dose response (AID 743021); conditions: cell line, non-specific cytotoxicity counter-screen; series mostly up to 35 µM
[4] = toxicity toward immortalized ovarian surface epithelium – cell-based, plate reader, dry powder samples, cytotoxicity control for PAX8 inhibitor project, dose response (AID 743045); conditions: IOSE-T80 ovarian epithelial cells; series mostly up to 35 µM;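 note: 0% = neutral control median and -100% = positive control median; more negative values mean more cell killing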
[5] = A2780 cell killing – plate reader, dry powder samples, cytotoxicity control, dose response (AID 743046); conditions: A2780 ovarian cancer cytotoxicity; series mostly up to 35 µM;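 note: 0% = neutral control wells and -100% = cytotoxic reference compound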
[6] = OVCAR8 cell viability loss – plate reader, dry powder samples, PAX8 project, dose response (AID 743197); conditions: series mostly up to 35 µM
[7] = IGROV1 cell killing – plate reader, dry powder samples, PAX8 inhibitor project, dose response (AID 743043); conditions: IGROV1 ovarian cancer cell cytotoxicity; series mostly up to 35 µM;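 note: more negative means fewer viable cells or more cytotoxicity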
[8] = OVCAR-3 cell viability loss – plate reader, dry powder samples, PAX8 inhibitor project, dose response (AID 743044); conditions: NIH:OVCAR-3 ovarian cancer cell viability; max activity: at 35 µM, stronger effect = lower value unless noted; series mostly up to 50 µM
[9] = small-molecule DNA binding by polarization – biochemical, fluorescence polarization, cherry-pick, counter-screen for EWS/Fli inhibitor project, dose response (AID 720586;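 active = fitted curve reaches a 35% signal fall AC35 below twice the sample's top valid tested dose, actives reach about 48 µM in these data; inactive = the rest, including activity in the rising direction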;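 note: 0% = neutral control median and -100% = 10 µM mitoxantrone control median; lower polarization ratio signals compound binding to DNA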); conditions: salmon sperm DNA acridine orange fluorescence polarization; series mostly up to 68 µM
[10] = toxicity toward HepG2 liver cells – cell-based, plate reader, cherry-pick, antagonist series, cytotoxicity control, dose response (AID 743416); conditions: series mostly up to 26 µM;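 note: 0% = neutral control wells and -100% = positive control wells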
[11] = A549 cell cytotoxicity, dose response, cytotoxicity control, plate reader, cherry-pick, antagonist series (AID 743412); conditions: series mostly up to 26 µM;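 note: 0% = neutral control wells and -100% = positive control wells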

C[C@@H]1CCCCO[C@@H](CN(C)Cc2ccc(Cl)c(Cl)c2)[C@@H](C)CN([C@@H](C)CO)C(=O)c2cc(NC(=O)Nc3ccccc3)ccc2O1
inactive: outcome [1] | outcome [2] | outcome [3] | outcome [4] | outcome [5] | outcome [6]

C[C@H]1CN([C@@H](C)CO)C(=O)Cc2cc(NC(=O)NC3CCCCC3)ccc2O[C@@H]1CN(C)Cc1ccc(-c2ccccc2)cc1
inactive: outcome [1] | outcome [2] | outcome [7] | max activity [8] 18.6% [at 1 µM, stronger effect = lower value] | outcome [4] | outcome [5] | outcome [6]

CC(=O)Nc1ccc(S(=O)(=O)Nc2ccc(N3CCCCC3)cc2)cc1
inactive: AC35 [9]

C[C@@H]1CCCCO[C@H](CN(C)C(=O)Nc2cccc3ccccc23)[C@H](C)CN([C@@H](C)CO)C(=O)c2cc(NS(=O)(=O)c3ccc(Cl)cc3)ccc2O1
inactive: outcome [1] | outcome [2] | outcome [4] | outcome [5]

O=C(CN1C(=O)c2ccccc2S1(=O)=O)c1ccc2c(c1)OCCO2
inactive: outcome [1] | outcome [2] | outcome [3] | outcome [10]

C[C@@H]1CCCCO[C@H](CN(C)Cc2ccc(C(F)(F)F)cc2)[C@@H](C)CN([C@@H](C)CO)C(=O)c2cc(NC(=O)Nc3ccc(F)cc3)ccc2O1
inactive: outcome [1] | outcome [3] | outcome [4]

C[C@@H]1CN([C@H](C)CO)C(=O)c2cc(NC(=O)Nc3ccccc3)ccc2O[C@@H](C)CCCCO[C@@H]1CN(C)Cc1ccc(Cl)c(Cl)c1
inactive: outcome [1] | outcome [7]

C[C@H]1CCCCO[C@H](CN(C)C(=O)Nc2cccc3ccccc23)[C@@H](C)CN([C@@H](C)CO)C(=O)c2cc(NS(=O)(=O)c3ccc(Cl)cc3)ccc2O1
inactive: outcome [1] | outcome [2] | outcome [3] | max activity [8] -25.9% | outcome [4] | outcome [5]

COc1cccc(-c2ccc3c(c2)[C@H]2[C@H](CCN2S(=O)(=O)c2ccccc2F)[C@@H](CO)N3)c1
inactive: outcome [1] | outcome [2] | outcome [3] | outcome [4] | outcome [5]

COc1ccc(S(=O)(=O)Nc2ccc3c(c2)C(=O)N([C@@H](C)CO)C[C@H](C)[C@@H](CN(C)C(=O)Nc2ccc(F)cc2)OCCCC[C@H](C)O3)cc1
inactive: outcome [1] | outcome [2] | outcome [7] | max activity [8] -15.3% | outcome [4] | outcome [5] | outcome [6]

C[C@@H]1CN([C@@H](C)CO)C(=O)Cc2cc(NC(=O)CCCCCC(=O)Nc3ccccc3N)ccc2O[C@@H]1CN(C)Cc1ccc(C(F)(F)F)cc1
inactive: outcome [1] | outcome [2] | outcome [7] | outcome [4] | outcome [5]

C[C@@H]1CCCCO[C@H](CN(C)Cc2ccc(Cl)c(Cl)c2)[C@@H](C)CN([C@@H](C)CO)C(=O)c2cc(NC(=O)Nc3ccccc3)ccc2O1
inactive: outcome [1] | outcome [3] | outcome [7] | max activity [8] 15.8% [at 0.26 µM, stronger effect = lower value] | outcome [4] | outcome [5] | outcome [6]

COc1ccccc1C#Cc1ccc2c(c1)O[C@@H](CN(C)Cc1ccncc1)[C@H](C)CN([C@H](C)CO)S2(=O)=O
inactive: outcome [1] | outcome [2] | outcome [4] | outcome [5]

C[C@H](CO)N1C[C@H](C)[C@@H](CN(C)C(=O)c2ccc3c(c2)OCO3)Oc2cc(C#Cc3ccccc3F)ccc2S1(=O)=O
inactive: outcome [1] | outcome [3] | outcome [7] | max activity [8] -4.28% | outcome [4] | outcome [5] | outcome [6]

CCCC#Cc1ccc([C@@H]2[C@@H](C#N)N(C(=O)C3CCCCC3)[C@H]2CO)cc1
inactive: outcome [1] | outcome [2] | outcome [7] | outcome [4] | outcome [5]

C(=N\Nc1ccc2ccccc2n1)/c1ccc2c(c1)OCO2
inactive: AC35 [9]

O=C(Nc1ccc(F)cc1)N1CC(=O)N2[C@@H](CO)[C@H](c3ccc(-c4ccc(F)cc4)cc3)[C@@H]2C1
inactive: outcome [1] | outcome [3] | outcome [7] | outcome [5]

C[C@@H]1CN([C@H](C)CO)C(=O)c2cc(NS(=O)(=O)c3ccc(F)cc3)ccc2O[C@@H](C)CCCCO[C@@H]1CN(C)Cc1ccccc1
inactive: outcome [1] | outcome [2] | outcome [7] | outcome [4] | outcome [5]

COc1ccc(S(=O)(=O)N(C)C[C@@H]2OCCCC[C@H](C)Oc3ccc(NS(=O)(=O)c4ccccc4)cc3C(=O)N([C@H](C)CO)C[C@H]2C)cc1
inactive: outcome [1] | outcome [2] | outcome [3] | outcome [4] | outcome [5]

C[C@@H]1CN([C@H](C)CO)C(=O)c2cc(NC(=O)Nc3ccc(F)cc3)ccc2O[C@@H](C)CCCCO[C@H]1CN(C)Cc1ccc(C(F)(F)F)cc1
inactive: outcome [1] | outcome [3] | outcome [7] | outcome [4] | outcome [5] | outcome [6]

COc1cc(-c2cnc3c(NC=O)cc(-c4cccc(NC(C)=O)c4)cn23)cc(OC)c1OC
inactive: outcome [1] | outcome [3]

C[C@@H]1CN([C@@H](C)CO)S(=O)(=O)c2ccc(C#Cc3ccncc3)cc2O[C@H]1CN(C)C(=O)Nc1ccc2c(c1)OCO2
inactive: outcome [1] | outcome [2] | outcome [3] | outcome [7] | outcome [6]

O=C(Nc1cccc(F)c1)N1CCCCN2[C@H](CO)[C@@H](c3ccc(C#Cc4ccccc4)cc3)[C@H]2C1
inactive: outcome [1] | outcome [2] | outcome [5] | outcome [6]

CN1c2ccc(-c3cccc(C#N)c3)cc2[C@H]2[C@H](CCN2S(=O)(=O)c2ccccc2F)[C@H]1CO
inactive: outcome [1] | outcome [3] | outcome [4]

C[C@@H]1CN([C@H](C)CO)C(=O)c2cc(NC(=O)Nc3ccccc3)ccc2O[C@@H](C)CCCCO[C@H]1CN(C)Cc1ccc(C(F)(F)F)cc1
inactive: outcome [1] | outcome [2] | outcome [3] | outcome [5] | outcome [6]

Cc1ccc(C)c(S(=O)(=O)N2CCN(c3ncnc4sccc34)CC2)c1
inactive: AC35 [9]

N#C[C@@H]1[C@H](c2ccc(C#Cc3cccc(F)c3)cc2)[C@@H](CO)N1C(=O)C1CCCC1
inactive: outcome [11]

O=C(Nc1ccc(Cl)c(Cl)c1)N[C@@H]1CC[C@H](CCn2cc(C3CCCCC3)nn2)O[C@H]1CO
inactive: outcome [2] | outcome [3] | outcome [7] | max activity [8] -6.27% [at 16 µM, stronger effect = lower value] | outcome [4] | outcome [5] | outcome [6]

C[C@@H]1CN([C@H](C)CO)C(=O)c2cc(NC(=O)Nc3ccc(F)cc3)ccc2O[C@@H](C)CCCCO[C@@H]1CN(C)Cc1ccc2c(c1)OCO2
inactive: outcome [2] | outcome [3] | outcome [7] | max activity [8] -19.6% [at 4.2 µM, stronger effect = lower value] | outcome [4] | outcome [5]

CC1(Cc2ccc(OC(F)(F)F)cc2)C(=O)Nc2ccc(S(=O)(=O)NC3CCCCC3)cc21 (stereo unspecified)
inactive: outcome [2] | outcome [3]

N#Cc1ccc(-c2ccc(C3[C@@H]4CN(C(=O)C5CC5)C[C@H]3N4)cc2)cc1 (stereo partly specified)
inactive: outcome [2] | outcome [3]

C[C@@H]1CCCCO[C@H](CN(C)Cc2ccc(Cl)c(Cl)c2)[C@H](C)CN([C@@H](C)CO)C(=O)c2cc(NC(=O)Nc3ccccc3)ccc2O1
inactive: outcome [2] | outcome [3] | outcome [7] | max activity [8] 4.55% | outcome [4] | outcome [5] | outcome [6]

CN1c2ccc(-c3cccc(F)c3)cc2[C@@H]2[C@@H](CCN2C(=O)Cc2ccccc2)[C@@H]1CO
inactive: outcome [2] | outcome [3] | outcome [7] | max activity [8] 21.5% | outcome [4] | outcome [5]

C[C@@H]1CCCCO[C@@H](CN(C)Cc2ccc(C(F)(F)F)cc2)[C@@H](C)CN([C@@H](C)CO)C(=O)c2cc(NS(=O)(=O)c3ccc(F)cc3)ccc2O1
inactive: outcome [2] | outcome [3] | outcome [7] | max activity [8] -6.83% [at 16 µM, stronger effect = lower value] | outcome [4] | outcome [5] | outcome [6]

C[C@@H]1CCCCO[C@H](CN(C)Cc2ccc(C(F)(F)F)cc2)[C@H](C)CN([C@@H](C)CO)C(=O)c2cc(NS(=O)(=O)c3cccs3)ccc2O1
inactive: outcome [2] | outcome [3] | outcome [7] | max activity [8] -8.64% [at 0.5 µM, stronger effect = lower value] | outcome [4] | outcome [5] | outcome [6]

COc1cccc(S(=O)(=O)N2CC[C@H]3[C@@H](CO)N(C)c4ccc(C#Cc5ccc(F)cc5)cc4[C@H]32)c1
inactive: outcome [2] | outcome [3] | outcome [7] | max activity [8] -17.2% | outcome [4] | outcome [5] | outcome [6]

CC(=O)[C@@]1(O)Cc2c(O)c3c(c(O)c2[C@H](O[C@H]2C[C@H](N)[C@H](O)[C@H](C)O2)C1)C(=O)c1ccccc1C3=O
inactive: outcome [2] | outcome [3]

Cc1ccc(-c2csc3ncnc(Sc4nnc(CN5CCCCCC5=O)o4)c23)cc1
inactive: outcome [2] | outcome [3]

C[C@@H]1CCCCO[C@@H](CN(C)C(=O)Nc2cccc3ccccc23)[C@H](C)CN([C@H](C)CO)C(=O)c2cc(NS(=O)(=O)c3ccccc3)ccc2O1
inactive: outcome [2] | outcome [3] | outcome [7] | max activity [8] 28.6% [at 2.1 µM, stronger effect = lower value] | outcome [4] | outcome [5]

C[C@@H]1CCCCO[C@H](CN(C)Cc2ccc(C(F)(F)F)cc2)[C@H](C)CN([C@H](C)CO)C(=O)c2cc(NS(=O)(=O)c3ccccc3)ccc2O1
inactive: outcome [2] | outcome [3] | outcome [7] | max activity [8] -11.2% | outcome [4] | outcome [5]

COc1ccc(NC(=O)Nc2ccc3c(c2)C(=O)N([C@@H](C)CO)C[C@@H](C)[C@@H](CN(C)CC2CCCCC2)OCCCC[C@@H](C)O3)cc1
inactive: outcome [2] | outcome [3] | outcome [7] | max activity [8] -9.76% [at 4.2 µM, stronger effect = lower value] | outcome [4] | outcome [5] | outcome [6]

C[C@@H]1CN([C@H](C)CO)S(=O)(=O)c2ccc(C#CC3CCCC3)cc2O[C@@H]1CN(C)C(=O)Cc1ccncc1
inactive: outcome [2] | outcome [3] | outcome [7] | max activity [8] 16.7% [at 0.5 µM, stronger effect = lower value] | outcome [4] | outcome [5] | outcome [6]
